This is one part of a sample in which hits are shown more often than they occur.
KDM5B inhibitor: blocks human KDM5B histone demethylase activity; AID 1347165; 220,000 compounds, 2.6% hits; Potency, µM (titrated, usually from 57.7 µM), hits mostly inhibitors; KDM5B demethylase, FDH-coupled NADH fluorescence (FDH is formaldehyde dehydrogenase); active means well fitted inhibition curve with a large enough effect; further: nearly all actives have a fitted effect of over 70% in size
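Compound dilutions met 200 nM (final) KDM5BΔAP for 10 min at room temperature before substrate addition. The substrate mix held 12.5 µM H3K4me3 with cofactors 25 µM α-ketoglutarate and 50 µM Fe²⁺. NADH signal gain over 30 min defined activity.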
A number is an active result; . = inactive.

SMILES	KDM5B inhibitor
COCCNC(=O)c1nn(-c2ccc(C)cc2)c(=O)c2c1c1ccccc1n2C	.
CN1Cc2cccn2CC1CNC(=O)C1(S(=O)(=O)c2ccc(Cl)cc2)CC1 (stereo not given)	14µM
Cn1c(=O)c2[nH]c(N3CCN(C(=O)C4CCCCC4)CC3)nc2n(C)c1=O	.
Cn1cc(CN2CCOc3cc([S+](=O)([O-])Nc4ccccc4)ccc3C2)cn1	.
COc1cccc(CNc2nc3ccccc3nc2C(=O)OCC(C)C)c1	.
COCC(=O)Nc1ccc(-c2noc([C@@H]3CCCN3C(C)C)n2)cn1	.
NC(=O)c1cc2c(nc1N1CCC3(CCCN(CC4CCC4)C3)C1)CCC2 (stereo not given)	25µM
CC(=O)Nc1ccc(CN2CCC3(C2)C(=O)Nc2ccccc23)cc1 (stereo not given)	.
CC(=O)N1CCC(C(=O)NCc2nnc3ccc(-c4ccc(C)cc4)nn23)CC1	31.6µM
COc1ccccc1-c1cc(C(=O)NCCc2cnc[nH]2)c2c(c1)N(C)CCO2	32µM
C#CCN[C@H]1C[C@@H]2c3[nH]c4ccccc4c3C[C@@H](C(=O)OC)N2[C@H](c2ccc(F)cc2)C1	40µM
O=S(=O)(Nc1cccn2nc(C3CC3)nc12)c1cccnc1	3.55µM
CN(Cc1ccc(C(F)(F)F)cc1)C(=O)CCc1c[nH]c2ccccc12	.
Cc1csc2nc(CSc3ccccc3NC(=O)COc3ccccc3Cl)cc(=O)n12	.
CC(Sc1nnc(N2CCCC2)n1-c1ccccc1Cl)c1nc2ccccc2c(=O)[nH]1 (stereo not given)	.
CC(CNC(=O)c1cc2cc(F)ccc2[nH]1)c1ccccc1 (stereo not given)	.
Cc1ccc(S(=O)(=O)N2CCN(C(=O)COC(=O)c3cccc4ccccc34)CC2)c(C)c1	.
C/C=C/C=C/C(=O)OCC(=O)c1ccc(Br)s1	.
Cc1cc2c(-c3ccccc3)nc(-c3c(C)noc3C)cc2[nH]1	.
O=C(c1nc2sccn2c1Br)N1CCCC1	.
COc1ccc(-c2cnc(N)nc2-c2ccc(OCc3ccccc3)cc2O)cc1	.
CC(C)(C)c1csc(NC(=O)C2CC(=O)N(c3n[nH]c4cccc(F)c34)C2)n1 (stereo not given)	.
Cc1cccc(C(=O)NC2CCN(c3cnn(C)c(=O)c3)CC2)c1	.
CC(C)c1ccc(CN2CCC3OCCN(c4ccccc4)C(=O)C3C2)cc1 (stereo not given)	.
O=C(CCCn1cncn1)NC1CC(c2cc(=O)[nH]c(C3CC3)n2)C1 (stereo not given)	.
SMILES	KDM5B inhibitor
Cc1ccccc1-c1cnc2[nH]cc(CC(=O)Nc3ccccc3)c2c1	35µM
O=S(=O)(Cc1cccc(F)c1)c1ccc2ccccc2c1	.
CC(=O)Nc1ccc(NC(=O)COc2cccc(F)c2)c(C(F)(F)F)c1	.
O=C(Cc1cccc(Cl)c1)NCc1ccnc2[nH]ccc12	.
CC(C)NC(=O)/C=C/c1cccc(Cl)c1	.
CCn1c(CCNC(=O)c2ccccc2F)nnc1SCC(=O)N1CCc2ccccc21	.
CC(=O)c1cccc(NC(=O)Cn2c(Nc3cc(C)cc(C)c3)nc(C)cc2=O)c1	.
Fc1ccc(CSc2ncccn2)cc1	.
COc1cccc(N2C(=O)NC(=NC3CCCC3)C23CCCN(C(=O)c2ccc(C)cc2)C3)c1 (stereo not given)	.
Cc1cn2nc(C(=O)NCc3ccc4c(c3)OCO4)cc2c(N2CCCC2)n1	25µM
COc1ncccc1CNC(=O)c1nccnc1N	.
CCOCC1(C)COc2ccc(C(=O)NCc3cc(OC)cc(OC)c3)cc2N1 (stereo not given)	32µM
CCCOc1ccc(OCCn2cnc3c2c(=O)n(C)c(=O)n3C)cc1	.
CC(C)=CCC1(CO)CCCN(Cc2cscn2)C1 (stereo not given)	.
COCc1ccc2c(c1)c(OC(C)(C)C(=O)Nc1ccccc1)nn2Cc1cccnc1	.
COc1ccc(OC)c(S(=O)(=O)Nc2cccc(CCc3nc4ccccc4n3C)c2)c1	.
O=C(O)CNC(=O)C1CCOCC1	.
COc1ccc(NC(=O)[C@@H]2C[C@@H](c3cccc(C(F)(F)F)c3)N(C)C2)cc1OC	.
COc1ccc(F)cc1-c1ncc2c(n1)OCCN(c1cccc(C(F)(F)F)c1)C2=O	40µM
CCCCCCCCC(=O)Nc1cccc(C)c1C	.
COCCCNC(=O)c1ccc2c(c1)n(Cc1ccc(OC)cc1)c(=O)c1ccnn12	.
CN(Cc1cnn(C)c1)C(=O)c1cc(-c2ccccc2)nc2ccccc12	.
O=C(CCc1c[nH]c2ccccc12)N(Cc1ccc(F)cc1)C1CC1	.
COc1ccc(-c2nc3cnccn3c2NCCC(=O)O)cc1	28µM
COc1ccc(C)c2sc(N(Cc3cccnc3)C(=O)C3=COCCO3)nc12	.
SMILES	KDM5B inhibitor
COc1ccc(OC)c(-c2ncc3c(n2)OCCN(c2cccc(C(F)(F)F)c2)C3=O)c1	.
Cc1ccc(NC(=O)c2nn(C)c(=O)c3ccccc23)c(O)c1	.
Cn1c(C(=O)Nc2ccccc2Cl)c(Cl)c2ccccc21	.
Cn1c(=O)c2c(nc(SCc3cccc(F)c3)n2Cc2ccccc2)n(C)c1=O	.
COc1ccccc1Nc1nc(N)c(C(=O)c2cc(C)c(C)cc2C)s1	.
O=C(CSc1ccc2c(c1)OCCCO2)Nc1cccc2ccccc12	.
COc1ccc(-c2ccc3ncc(Nc4ccc(CCO)cc4)n3n2)cn1	.
C=CCOc1cccc(NC(=O)C2CC2)c1	.
CCc1noc(-c2cccn3c(CNC(=O)c4ccccc4)nnc23)n1	28.2µM
Cc1ccc(NC(=O)C2CCCC2)cc1C	.
Cc1ccc(NC(=O)C(Cc2ccccc2)n2cnnn2)cc1F (stereo not given)	.
CN1CCN(c2cc(=O)c3ccnc(-c4ccc(Cl)cc4)c3o2)CC1	35µM
Cc1ccc(C(=O)N2CCC(N3CCCCCC3=O)CC2)cc1	35µM
NCc1ccc(-c2cc(C(F)(F)F)ccc2Cl)cc1	.
COc1ccccc1CC(=O)Nc1ccc2ncnc(N3CCCCC3)c2c1	.
CCOc1ccccc1NC(=O)Nc1nnc(N2CCCCCC2)s1	.
CCC(C)(C)C1CCC(=NNC(=S)Nc2ccccc2C(F)(F)F)CC1 (stereo not given)	.
CCN(C(=O)Cn1nc(-c2ccc(F)cc2)ccc1=O)c1cccc(C)c1	.
Cc1ccsc1CN(C)C(=O)CC(C)C	.
CN1C(=O)c2cccn2CC1CNC(=O)c1ccccc1F (stereo not given)	.
OCC1CN(c2ccncn2)CC12CCN(Cc1cccc(F)c1F)CC2 (stereo not given)	.
Cc1ccc(-c2cc(C(=O)NCc3cnn(C)c3C)c3cc(Br)ccc3n2)cc1	.
Cc1nc2nc(N(Cc3cccc(C#N)c3)S(=O)(=O)c3ccccc3)nn2c(C)c1Cl	.
COc1ccc(-c2coc3cc(OCCN4CCCCC4)ccc3c2=O)cc1	.
Cn1ccc(NC(=O)c2cnc3c(c2)N([S+](=O)([O-])c2cccnc2)CCC3)n1	.
COc1cccc(N2C(=O)NC(=NC3CCCCC3)C23CCCN(C(=O)c2ccc(C)cc2)C3)c1 (stereo not given)	.
